Measurements published in PubChem BioAssay AID1540 (National Center for Advancing Translational Sciences (NCATS), 2009).
Inconclusive results are not listed. Activity calls are given as the source filed them. Calls follow the shape of the dose curve; as a rule, active = well fitted activation curve with a large enough effect; inconclusive = small, poorly fitted or top-dose-only effect, or effect the other way; inactive = flat fitted curve, though single readings scatter.

Biological target: Pyruvate kinase PKM (Homo sapiens) (UniProt P14618)
Assay: Secondary assay for Activators of Human Pyruvate Kinase M2 isoform
Procedure, shortened: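 Initial rates came from kinetic NADH fluorescence loss read every 30 s for 3–6 min. The LDH-coupled reaction held 10 nM hPK-M2, 0.1 mM PEP, 4.0 mM ADP, 0.2 mM NADH and 1 uM LDH at pH 8.0. Normalized between uninhibited and EC100 activation with fructose-bis-phosphate.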

Chain of Pyruvate kinase PKM (Homo sapiens) (P14618 whole entry, looked up, canonical isoform): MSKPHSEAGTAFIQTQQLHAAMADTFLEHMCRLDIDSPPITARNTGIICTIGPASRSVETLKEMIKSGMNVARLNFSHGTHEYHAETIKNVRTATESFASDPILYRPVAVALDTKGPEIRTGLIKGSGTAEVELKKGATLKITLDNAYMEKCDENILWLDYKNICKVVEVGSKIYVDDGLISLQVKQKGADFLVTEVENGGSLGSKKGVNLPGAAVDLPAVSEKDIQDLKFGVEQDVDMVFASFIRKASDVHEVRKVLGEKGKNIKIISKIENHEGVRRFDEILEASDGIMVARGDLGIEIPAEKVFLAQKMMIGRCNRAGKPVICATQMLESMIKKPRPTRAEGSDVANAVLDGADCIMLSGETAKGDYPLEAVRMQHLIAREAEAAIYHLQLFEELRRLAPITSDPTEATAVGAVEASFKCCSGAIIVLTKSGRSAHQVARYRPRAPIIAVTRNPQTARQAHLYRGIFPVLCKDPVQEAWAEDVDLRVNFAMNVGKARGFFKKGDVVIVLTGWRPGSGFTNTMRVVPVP

Cc1cc2c(s1)c1cnn(Cc3ccc(Cl)cc3)c(=O)c1n2C
Potency: 1.12 µM (active)
